# The whole screen tested about 39,000 compounds, of which about 3,300 (8.5%) were called active. The full list was thinned out, with actives kept by preference.
# System: HepG2
# Assay: cytotoxicity call (relative viability < 0.9)
# Conditions: 10 µM
row,SMILES,cytotoxicity call
1,CN(C)CC(=O)N[C@H]1CC[C@H](CCNS(=O)(=O)c2ccccc2)O[C@H]1CO,inactive
2,COc1ccc(S(=O)(=O)Nc2ccc3c(c2)C(=O)N([C@H](C)CO)C[C@H](C)[C@H](CN(C)C(=O)Nc2ccc4c(c2)OCO4)OCCCC[C@H](C)O3)cc1,inactive
3,C[C@@H]1CCCCO[C@H](CN(C)Cc2ccc(C(=O)Nc3ccccc3N)cc2)[C@@H](C)CN([C@H](C)CO)C(=O)c2cc(NS(=O)(=O)c3ccccc3)ccc2O1,inactive
4,Cc1noc(C)c1NC(=O)Nc1ccc2c(c1)C(=O)N([C@@H](C)CO)C[C@H](C)[C@@H](CN(C)Cc1ccccc1)OCCCC[C@@H](C)O2,inactive
5,C[C@@H]1CCCCO[C@H](CN(C)CC2CCCCC2)[C@H](C)CN([C@H](C)CO)C(=O)c2cc(NS(=O)(=O)c3ccc(F)cc3)ccc2O1,inactive
6,COc1ccc(C#Cc2ccc3c(c2)[C@H]2[C@H](CCN2C(=O)Nc2ccc(C(F)(F)F)cc2)[C@@H](CO)N3C)cc1,inactive
7,C[C@@H]1CCCCO[C@@H](CN(C)Cc2ccc(C(F)(F)F)cc2)[C@@H](C)CN([C@@H](C)CO)C(=O)c2cc(NC(=O)Cc3ccccc3)ccc2O1,active
8,COc1ccc(CN(C)C[C@H]2Oc3ccc(NC(=O)CCCCCC(=O)Nc4ccccc4N)cc3CC(=O)N([C@@H](C)CO)C[C@@H]2C)cc1,inactive
9,O=C1N(Cc2ccccc2)Cc2ccccc2C[C@]12N=C(c1ccc(OCCCO)cc1)O[C@@H]2c1ccccc1,inactive
10,Cc1noc(C)c1NC(=O)N(C)C[C@H]1OCCCC[C@H](C)Oc2ccc(NC(=O)NC3CCCCC3)cc2C(=O)N([C@@H](C)CO)C[C@@H]1C,inactive
11,N#CCCn1c(CC(N)=O)nc2ccccc21,inactive
12,COc1ccc(C#Cc2ccc3c(c2)[C@]2(C(=O)N3)[C@H](c3ccc(O)cc3)N3[C@H](c4ccccc4)[C@H](c4ccccc4)OC(=O)[C@H]3[C@@H]2C(=O)N2CCN(c3ncccn3)CC2)cc1,inactive
13,CC(C)[C@@H](N)c1nc2ccccc2[nH]1,inactive
14,C[C@@H]1CN([C@@H](C)CO)S(=O)(=O)c2ccc(C3=CCCC3)cc2O[C@@H]1CN(C)C(=O)C1CCOCC1,inactive
15,C[C@H]1CN([C@@H](C)CO)C(=O)CCCn2nncc2CO[C@H]1CN(C)C(=O)Nc1ccc(C(F)(F)F)cc1,inactive
16,C[C@@H]1CCCCO[C@H](CN(C)C(=O)Nc2ccccc2)[C@H](C)CN([C@@H](C)CO)C(=O)c2cc(NC(=O)Nc3ccc(C(F)(F)F)cc3)ccc2O1,inactive
17,Cc1ccc(S(=O)(=O)Nc2ccc3c(c2)C(=O)N([C@@H](C)CO)C[C@H](C)[C@@H](CN(C)C(=O)Nc2cccc4ccccc24)OCCCC[C@@H](C)O3)cc1,inactive
18,C[C@@H]1CCCCO[C@@H](CN(C)Cc2ccc3c(c2)OCO3)[C@@H](C)CN([C@H](C)CO)C(=O)c2cc(NC(=O)Nc3ccc(F)cc3)ccc2O1,inactive
19,CN(C)Cc1c(C(=O)N/N=C/c2ccncc2)nnn1-c1nonc1N,active
20,CNC(=O)C[C@H]1C[C@@H]2CN(S(=O)(=O)c3cccnc3)C[C@@H]2O1,inactive

row,SMILES,cytotoxicity call
1,C[C@@H]1CCCCO[C@@H](CN(C)Cc2ccc3c(c2)OCO3)[C@H](C)CN([C@H](C)CO)C(=O)c2cc(NC(=O)Nc3ccc(F)cc3)ccc2O1,active
2,CNc1[nH]cnc(=S)c1N,inactive
3,C[C@H](CO)N1C[C@H](C)[C@H](CN(C)S(=O)(=O)c2ccc(F)cc2)Oc2ncc(C#Cc3cccc(F)c3)cc2C1=O,active
4,CCC(=O)N1Cc2cc(C(=O)Nc3nccs3)nc(-c3cccc(-c4ccccc4OC)c3)c2[C@H]1CCO,inactive
5,CCC=CCC=CCC=CCC=CCC=CCCCC(=O)OCC [OMEGA-3-ACID ESTERS (EPA shown) ],inactive
6,C[C@H](CO)N1C[C@H](C)[C@H](CN(C)Cc2ccc(Oc3ccccc3)cc2)Oc2ccc(NC(=O)NC3CCCCC3)cc2C1=O,inactive
7,C[C@@H]1CN([C@@H](C)CO)C(=O)c2cc(C#Cc3cccc(F)c3)cnc2O[C@H]1CN(C)CC1CCOCC1,inactive
8,COc1cc(/C=C/C(=O)N2CCC=CC2=O)cc(OC)c1OC(=O)CCCCCCCCCCC(=O)Oc1c(OC)cc(/C=C/C(=O)N2CCC=CC2=O)cc1OC,inactive
9,C[C@@H]1CN([C@@H](C)CO)C(=O)Cc2cc(NC(=O)Nc3ccc4c(c3)OCO4)ccc2O[C@@H]1CN(C)Cc1ccc(Oc2ccccc2)cc1,active
10,CNC[C@@H]1OCCCC[C@H](C)Oc2ccc(NC(=O)Nc3ccc(C(F)(F)F)cc3)cc2C(=O)N([C@H](C)CO)C[C@H]1C,inactive
11,CCCCC(=O)OC1(C(=O)CO)C(C)CC2C3CCC4=CC(=O)C=CC4(C)C3(F)C(O)CC21C (stereo not drawn),inactive
12,C[C@@H]1CN([C@H](C)CO)C(=O)c2cc(NC(=O)Nc3ccc(C(F)(F)F)cc3)ccc2O[C@@H](C)CCCCO[C@H]1CN(C)S(C)(=O)=O,active
13,C[C@H](CO)N1C[C@H](C)[C@H](CN(C)C(=O)c2ccncc2)Oc2cc(C#C[C@@H](C)O)ccc2S1(=O)=O,inactive
14,C[C@H](CO)N1C[C@H](C)[C@H](CN(C)CC2CCCCC2)Oc2ccc(NC(=O)Nc3ccc(C(F)(F)F)cc3)cc2CC1=O,active
15,CC(C)NC(=O)N(C)C[C@H]1OCCCC[C@@H](C)Oc2ccc(NC(=O)Nc3ccc(C(F)(F)F)cc3)cc2C(=O)N([C@H](C)CO)C[C@@H]1C,inactive
16,C[C@@H]1CCCCO[C@H](CN(C)Cc2ccc(Cl)c(Cl)c2)[C@H](C)CN([C@@H](C)CO)C(=O)c2cc(NC(=O)c3ccccc3)ccc2O1,inactive
17,C[C@H]1CN([C@@H](C)CO)C(=O)Cc2cc(NC(=O)Nc3ccc(C(F)(F)F)cc3)ccc2O[C@@H]1CN(C)Cc1ccc(C(F)(F)F)cc1,inactive
18,C[C@@H]1CN([C@H](C)CO)C(=O)c2cccc(NS(=O)(=O)c3ccc(F)cc3)c2O[C@@H]1CN(C)S(=O)(=O)c1cccs1,inactive
19,COc1ccc(NC(=O)Nc2ccc3c(c2)C(=O)N([C@@H](C)CO)C[C@@H](C)[C@@H](CN(C)S(=O)(=O)c2ccc(C)cc2)OCCCC[C@H](C)O3)cc1,inactive

# From the antibiotic and cytotoxicity screens of Wong et al. (2023)
